Results published in PubChem BioAssay.

Each molecule was assayed against Tumor necrosis factor receptor superfamily member 10B (Homo sapiens) (UniProt O14763) (assay: caspase-8 TRAIL sensitization, hit retest, confirmation, cell-based, NB7+caspase-8, with/without TRAIL, luminescence panel (AID 651596)). Conditions: NB7 neuroblastoma + caspase-8, TRAIL sensitization, luminescence viability, with TRAIL, mean of runs, at 10 µM, stronger effect = higher value; in the data active means activity above about 50%; inactive means the rest.
Chain of Tumor necrosis factor receptor superfamily member 10B (Homo sapiens) (O14763 whole entry, looked up): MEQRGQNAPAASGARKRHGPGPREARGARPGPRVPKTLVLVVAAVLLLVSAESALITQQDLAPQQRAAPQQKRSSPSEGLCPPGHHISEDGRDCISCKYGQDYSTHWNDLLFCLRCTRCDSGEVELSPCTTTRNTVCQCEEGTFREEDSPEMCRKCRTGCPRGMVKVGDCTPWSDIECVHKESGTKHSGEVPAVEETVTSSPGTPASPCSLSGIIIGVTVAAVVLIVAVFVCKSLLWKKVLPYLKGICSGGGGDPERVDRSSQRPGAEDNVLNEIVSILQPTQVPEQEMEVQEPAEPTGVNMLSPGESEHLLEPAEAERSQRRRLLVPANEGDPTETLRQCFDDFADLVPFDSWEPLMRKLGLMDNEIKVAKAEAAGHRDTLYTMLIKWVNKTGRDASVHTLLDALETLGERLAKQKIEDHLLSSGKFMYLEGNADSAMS
`Cc1c(P(=S)(c2ccccc2)c2ccccc2)[n+]2ccccc2n1C/C=C/c1ccccc1` gave an activity of 83.3%. Work on `CN1/C(=C\C(=O)c2cccs2)Sc2ccccc21` yielded an activity of 63%. With `COc1ccc(C2CC(c3ccc(Br)cc3)=NN2C(=O)CSC2=NN3CCCC(=O)N=C3S2)cc1` (centres undefined) the activity was 95.8%. `O=C(Nc1ccc(-c2nc3ccccc3o2)cc1)C1CCCO1` (centres undefined) was tested, and the activity was 51.7%. Molecule `C=CCOC(=O)c1sc(NC(=O)c2ccco2)nc1C` has an activity of 39.1%. `COc1ccc(-c2ccc3ccccc3n2)cc1` was tested, and the activity was 32.4%. In the case of `COc1cccc2cc(-c3nc4ccccc4[nH]3)c(=O)oc12`, the activity is reported as 64.5%. In the case of `O=C(CCl)N(O)c1ccc(C=Cc2ccccc2)cc1`, the activity is reported as 40%. `CN(C)CC(O)c1ccc(C=Cc2ccc(Cl)cc2)cc1` (centres undefined) showed an activity of 98.3%. With `COc1ccc(-c2cc(=O)c3ccccc3s2)cc1` the activity was 61.2%. `Cc1ccnc(NC(=O)c2sc3ccccc3c2Cl)c1` was tested, and the activity was 91.6%. In the case of `OCC1OC(n2cnc3c(=S)nc[nH]c32)CC1O` (centres undefined), the activity is reported as 31.4%. `C/C(=N\Nc1nc2ccccc2s1)c1cccs1` gave an activity of 52.8%. For `COc1ccc2cc3cc(C(=O)N4CCCCCC4)oc3nc2c1`, the activity was 45.1%. `Nc1c2c(nc3sc4c(c13)CCCCC4)CCCCC2` showed an activity of 48.1%. `Cc1ccc(C(=O)Nc2ccc3c(c2)OCCO3)cc1` showed an activity of 90.4%. Molecule `CN(C)CCCNC(=O)C[C@H]1C[C@H](C(=O)N2CCCCC2)[C@@]2(CCc3ccccc3)c3[nH]c4ccc(Cl)cc4c3CCN2C1=O` has an activity of 35.8%. With `COc1ccc(/C=C/c2cc(-c3ccc(C)cc3)o[n+]2C)cc1` the activity was 81.8%. In the case of `COc1ccc(/C(N)=N/OC(=O)c2ccc(OC)c([N+](=O)[O-])c2)cc1OC`, the activity is reported as 92.1%.
